Measured values from PubChem BioAssay (EPA / NIEHS).
The source made the active and inactive calls. Rule for the calls: active = hit-call score of the fitted dose curve at least 0.9, where 1 is the maximum; inactive = score below 0.9.

Experiments:
[1] = APR_HepG2_P-H2AX_72hr: Apredica 72-hour HepG2 Assay for H2AX Phosphorylation (AID 2282916); details: imaging, actives raise or lower the signal;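 note: phospho-histone H2A.x immunostain intensity per cell marking DNA damage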
Summary of the method: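 Following 72 hr treatment with 0.39–200 uM compound, HepG2 cells were formaldehyde-fixed, permeabilized and stained for phospho-H2A.x; signal was measured by high-content imaging and fitted bidirectionally against DMSO controls.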

[2] = APR_HepG2_MitoMembPot_72hr: Apredica 72-hour HepG2 Assay for Mitochondrial Membrane Potential (AID 2282917); details: imaging, actives raise or lower the signal
Summary of the method: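 Membrane potential read by MitoTracker Red CMXRos (250 nM, 30 min, pre-fixation) fluorescence imaging of HepG2 after 72 hr exposure. Ten concentrations, 0.39–200 uM, duplicate wells, 0.5% DMSO; fitted in both directions against DMSO baseline.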

[3] = APR_HepG2_MitoticArrest_72hr: Apredica 72-hour HepG2 Assay for Mitotic Arrest (AID 2282918); details: high-content imaging, actives raise or lower the signal
Summary of the method: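 HepG2 cells treated 72 h at 0.39–200 uM, 0.5% DMSO final; formaldehyde-fixed, stained with Hoechst 33342 and phospho-histone H3 antibody, imaged by high-content fluorescence; bidirectional fit versus DMSO.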

[4] = APR_HepG2_MicrotubuleCSK_72hr: Apredica 72-hour HepG2 Assay for Microtubule CSK Stabilty (AID 2282919); details: HepG2 microtubule cytoskeleton, high-content imaging, actives raise or lower the signal
Summary of the method: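 Read-out is tubulin fluorescence intensity from high-content imaging of HepG2 cells, with nuclei identified by Hoechst 33342. Treatment lasts 72 h at 0.39–200 uM, and curves are fitted bidirectionally against the DMSO negative control.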

[5] = APR_HepG2_P-H2AX_24hr: Apredica 24-hour HepG2 Assay for H2AX Phosphorylation (AID 2282920); details: high-content imaging, actives raise or lower the signal
Summary of the method: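 HepG2 cells dosed 24 h at 0.39–200 uM (10 points, duplicate, 0.5% DMSO final). Formaldehyde-fixed and permeabilized, then immunostained for phospho-H2A.x with Hoechst. Fluorescence quantified by high-content imaging, fitted bidirectionally versus DMSO.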

[6] = APR_HepG2_StressKinase_72hr: Apredica 72-hour HepG2 Assay for Stress Kinase (AID 2282921); details: HepG2 stress kinase (phospho-c-Jun) imaging, actives raise or lower the signal
Summary of the method: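 Fluorescence intensity of Cy3-tagged anti-phospho-c-Jun antibody, quantified per cell from Hoechst-defined nuclei across six images per well, served as the read-out following 72 h exposure (0.39–200 uM, 0.5% v/v DMSO).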

[7] = APR_HepG2_StressKinase_24hr: Apredica 24-hour HepG2 Assay for Stress Kinase (AID 2282922); details: HepG2 stress kinase (phospho-c-Jun) imaging, actives raise or lower the signal
Summary of the method: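 HepG2, 24 hr dosing, 0.39–200 uM in duplicate, 0.5% DMSO; formaldehyde fix (3.7%), 0.5% Triton X-100; anti-phospho-c-Jun + Cy3 secondary, Hoechst counterstain; ArrayScan imaging; bidirectional curve fit vs DMSO baseline.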

[8] = APR_HepG2_p53Act_72hr: Apredica 72-hour HepG2 Assay for p53 Activation (AID 2282923); details: high-content imaging, actives raise or lower the signal;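 note: average cellular p53 protein immunofluorescence intensity in HepG2 cells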
Summary of the method: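 HepG2 monolayers receive test compounds in duplicate at ten concentrations (0.39 through 200 uM) for 72 hr. They are then formaldehyde-fixed, antibody-labelled for p53, Hoechst-stained and imaged, with activity fitted bidirectionally versus DMSO.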

[9] = APR_HepG2_MitoMass_72hr: Apredica 72-hour HepG2 Assay for Mitochondrial Mass (AID 2282924); details: high-content imaging, actives raise or lower the signal;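 note: MitoTracker Red CMXRos stain intensity per cell imaged as mitochondrial mass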
Summary of the method: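 HepG2, 72 hr cmpd, 10 conc 0.39–200 uM in dup, DMSO 0.5% v/v. MitoTracker Red CMXRos 250 nM 30 min pre-fix; formaldehyde 3.7% fix 30 min RT. HCS imaging, gain/loss fit vs DMSO.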

[10] = APR_HepG2_NuclearSize_72hr: Apredica 72-hour HepG2 Assay for Nuclear Size (AID 2282925); details: high-content imaging, actives raise or lower the signal
Summary of the method: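 HepG2; cpd 0.39–200 uM, 10 conc, duplicate; 72 h; DMSO 0.5% v/v; fix 3.7% formaldehyde 30 min RT; Triton permeabilization; Hoechst 2 ug/mL; HCS imaging 20x; nuclear diameter; gain/loss fit vs DMSO.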

[11] = ATG_CRE_CIS: Attagene CIS-FACTORIAL HepG2 Assay for human cAMP Responsive Element (CRE) binding protein 3 (AID 2282926); details: HepG2 CRE cis-reporter, Attagene multiplexed mRNA; actives raise or lower the signal
Summary of the method: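 HepG2 cells transiently transfected with cis-element-driven multiple reporter transcription units; CRE reporter mRNA measured 24 h after dosing by RT-PCR, 6-FAM labelling, HpaI digestion and capillary electrophoresis. Bidirectional fit versus DMSO baseline.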

[12] = target: CCAAT/enhancer-binding protein beta (Homo sapiens) (UniProt P17676); assay: ATG_C_EBP_CIS: Attagene CIS-FACTORIAL HepG2 Assay for human CCAAT/Enhancer Binding Protein (C/EBP) beta (AID 2282927); details: HepG2 Attagene cis-factorial transcription factor reporter; actives raise or lower the signal
Summary of the method: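 Changes in reporter mRNA, rather than exogenous chimeric receptor activity, reflect native C/EBP signalling in transfected HepG2 cells dosed for 24 h; transcripts are detected by RT-PCR and capillary electrophoresis.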

[13] = ATG_CMV_CIS: Attagene CIS-FACTORIAL HepG2 Assay for human CMV (Internal Marker) (AID 2282928); details: HepG2 CMV promoter reporter, transcription factor profiling; actives raise or lower the signal;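 note: endpoint acts as a background internal control marker rather than a target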
Summary of the method: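 HepG2 cells transiently transfected with multiple cis-regulated reporter units; 24 h compound exposure. Reporter mRNA quantified by RT-PCR, 6-FAM primer-extension labeling, HpaI digestion and capillary electrophoresis; bidirectional fitting against DMSO baseline.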

[14] = ATG_DR4_LXR_CIS: Attagene CIS-FACTORIAL HepG2 Assay for human Liver X Receptor (LXR), DR4 submotif (AID 2282929); details: HepG2 Attagene DR4 cis-reporter, mRNA transcription; actives raise or lower the signal
Summary of the method: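 HepG2 cells were transiently transfected with multiple cis-regulated reporter units and dosed for 24 hours. The DR4 reporter mRNA was quantified by RT-PCR, 6-FAM labelling and capillary electrophoresis. Bidirectional fits used DMSO as baseline.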

[15] = target: Aryl hydrocarbon receptor (Homo sapiens) (UniProt P35869); assay: ATG_Ahr_CIS: Attagene CIS-FACTORIAL HepG2 Assay for human Aryl Hydrocarbon Receptor (Ahr) (AID 2282930); details: HepG2 AhR cis-factorial reporter transcription; actives raise or lower the signal
Summary of the method: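 HepG2, transient MRTU (cis) transfection, 24 h exposure. RNA → cDNA → PCR → 6-FAM primer extension → HpaI 2 h 37 C → CE. Fit: bidirectional, DMSO baseline.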

[16] = ATG_AP_1_CIS: Attagene CIS-FACTORIAL HepG2 Assay for human Activator Protein 1 (AP-1) (AID 2282931); details: HepG2 Attagene cis-factorial AP-1 reporter mRNA; actives raise or lower the signal
Summary of the method: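 HepG2 cells transiently transfected with cis-element-driven reporter transcription units, dosed for 24 hours. Reporter mRNA measured by RT-PCR, 6-FAM labelling, HpaI digestion and capillary electrophoresis. Bidirectional fitting against DMSO baseline.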

[17] = ATG_AP_2_CIS: Attagene CIS-FACTORIAL HepG2 Assay for human Activator Protein 2 (AP-2) (AID 2282932); details: HepG2 AP-2 cis-reporter, Attagene transcription factor profiling; actives raise or lower the signal
Summary of the method: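 Step one: transient transfection of HepG2 with reporter transcription units. Step two: 24 h chemical exposure. Step three: RNA extraction, RT-PCR, labelled fragment analysis by capillary electrophoresis; DMSO serves as baseline.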

[18] = ATG_BRE_CIS: Attagene CIS-FACTORIAL HepG2 Assay for human Bone Morphogenetic Protein (BMP) Response Element (BRE) (AID 2282933); details: HepG2 BMP response element reporter, Attagene transcription factor profiling; actives raise or lower the signal
Summary of the method: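 After a 24 h chemical treatment, transiently transfected HepG2 cells were lysed for RNA; reporter transcripts were quantified by fluorescent RT-PCR and capillary electrophoresis, normalised to DMSO.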

[19] = target: Retinoic acid receptor alpha (Homo sapiens) (UniProt P10276); assay: ATG_DR5_RAR_CIS: Attagene CIS-FACTORIAL HepG2 Assay for human Retinoic Acid Receptor Alpha (RARE), DR5 submotif (AID 2282934); details: HepG2 Attagene cis-factorial RARE DR5 reporter, mRNA; actives raise or lower the signal;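 for AC50: reporter responds to endogenous RAR alpha beta and gamma in HepG2 not RARA alone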
Summary of the method: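 HepG2, transient cis-reporter transfection, 24 h exposure. mRNA readout: RT-PCR, FAM label, HpaI cut, capillary electrophoresis. DMSO baseline, gain/loss fitting.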

[20] = target: Transcription factor E2F1 (Homo sapiens) (UniProt Q01094); assay: ATG_E2F_CIS: Attagene CIS-FACTORIAL HepG2 Assay for human E2F Transcription Factor 1 (AID 2282935); details: HepG2 Attagene cis-reporter, E2F reporter RNA transcripts; actives raise or lower the signal
Summary of the method: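 Total RNA from 24 h-treated, reporter-transfected HepG2 cells undergoes DNase I treatment, oligo(dT) reverse transcription, PCR and 6-FAM primer extension before capillary electrophoresis.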

Measured: AC50

Sequence of Retinoic acid receptor alpha (Homo sapiens) (P10276 whole entry, looked up): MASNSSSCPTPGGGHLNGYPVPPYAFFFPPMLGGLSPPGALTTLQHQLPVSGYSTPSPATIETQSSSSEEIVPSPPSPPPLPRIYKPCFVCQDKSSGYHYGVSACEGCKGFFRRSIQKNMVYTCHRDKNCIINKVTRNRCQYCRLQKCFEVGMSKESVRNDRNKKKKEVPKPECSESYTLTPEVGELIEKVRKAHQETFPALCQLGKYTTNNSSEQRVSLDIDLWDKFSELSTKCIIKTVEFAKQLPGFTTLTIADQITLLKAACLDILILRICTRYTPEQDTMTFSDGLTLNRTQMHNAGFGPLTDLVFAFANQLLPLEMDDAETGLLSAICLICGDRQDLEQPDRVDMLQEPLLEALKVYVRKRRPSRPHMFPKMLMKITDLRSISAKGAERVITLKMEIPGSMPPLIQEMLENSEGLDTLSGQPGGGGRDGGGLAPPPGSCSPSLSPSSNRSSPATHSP
Sequence of Transcription factor E2F1 (Homo sapiens) (Q01094 whole entry, looked up): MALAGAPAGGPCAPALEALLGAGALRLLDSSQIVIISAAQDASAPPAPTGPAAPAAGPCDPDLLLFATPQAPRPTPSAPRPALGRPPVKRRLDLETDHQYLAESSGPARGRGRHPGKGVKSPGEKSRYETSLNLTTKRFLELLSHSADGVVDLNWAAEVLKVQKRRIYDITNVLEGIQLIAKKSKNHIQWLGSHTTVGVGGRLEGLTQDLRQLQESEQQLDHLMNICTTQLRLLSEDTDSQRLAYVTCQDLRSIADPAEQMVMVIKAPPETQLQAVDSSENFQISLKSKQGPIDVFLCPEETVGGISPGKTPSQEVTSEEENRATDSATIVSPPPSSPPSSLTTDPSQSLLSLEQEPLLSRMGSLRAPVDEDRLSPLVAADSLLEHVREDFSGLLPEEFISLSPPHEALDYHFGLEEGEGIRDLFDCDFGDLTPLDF
Sequence of CCAAT/enhancer-binding protein beta (Homo sapiens) (P17676 whole entry, looked up): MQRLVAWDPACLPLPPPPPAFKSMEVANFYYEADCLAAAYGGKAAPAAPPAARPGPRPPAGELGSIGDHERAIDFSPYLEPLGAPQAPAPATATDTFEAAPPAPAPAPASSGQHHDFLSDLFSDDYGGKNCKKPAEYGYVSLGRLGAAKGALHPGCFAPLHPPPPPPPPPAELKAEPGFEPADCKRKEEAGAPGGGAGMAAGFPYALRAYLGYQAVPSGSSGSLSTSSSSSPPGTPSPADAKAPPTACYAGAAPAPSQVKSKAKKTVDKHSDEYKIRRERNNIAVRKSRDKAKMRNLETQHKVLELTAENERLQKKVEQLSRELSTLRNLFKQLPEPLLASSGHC
Sequence of Aryl hydrocarbon receptor (Homo sapiens) (P35869 whole entry, looked up): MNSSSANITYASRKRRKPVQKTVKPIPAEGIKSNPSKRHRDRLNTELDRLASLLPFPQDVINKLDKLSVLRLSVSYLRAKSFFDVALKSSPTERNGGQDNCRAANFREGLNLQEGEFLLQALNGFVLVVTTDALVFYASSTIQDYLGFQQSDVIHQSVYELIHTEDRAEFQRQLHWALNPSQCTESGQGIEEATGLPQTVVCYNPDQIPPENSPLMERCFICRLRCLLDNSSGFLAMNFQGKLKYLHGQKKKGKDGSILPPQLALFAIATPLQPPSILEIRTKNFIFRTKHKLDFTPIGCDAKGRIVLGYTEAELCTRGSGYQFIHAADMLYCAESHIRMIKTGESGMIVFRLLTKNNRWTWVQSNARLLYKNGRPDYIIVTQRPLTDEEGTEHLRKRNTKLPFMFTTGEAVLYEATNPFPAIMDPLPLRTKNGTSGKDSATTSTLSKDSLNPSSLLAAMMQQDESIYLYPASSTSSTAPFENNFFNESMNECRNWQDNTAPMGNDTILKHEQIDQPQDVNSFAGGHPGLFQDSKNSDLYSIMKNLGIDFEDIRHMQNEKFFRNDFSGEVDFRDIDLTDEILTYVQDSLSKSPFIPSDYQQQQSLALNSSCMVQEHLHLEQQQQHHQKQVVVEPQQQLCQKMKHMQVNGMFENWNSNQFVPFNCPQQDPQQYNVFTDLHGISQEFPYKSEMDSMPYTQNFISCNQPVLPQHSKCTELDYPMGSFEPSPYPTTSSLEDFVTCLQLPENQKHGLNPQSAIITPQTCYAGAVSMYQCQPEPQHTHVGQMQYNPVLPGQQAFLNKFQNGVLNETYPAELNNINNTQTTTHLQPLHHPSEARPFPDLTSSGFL

CC(=O)c1ccc2c(c1)[C@H](NC(=O)c1ccc(F)cc1)[C@@H](O)C(C)(C)O2
inactive: all assays above

CC(C)=CCCC(C)=CC=O
active: [11] 162 µM | [14] 183 µM | [15] 78.9 µM | [16] 137 µM | [18] 139 µM
inactive: all other assays above

CN(C)c1ccc(Cc2ccc(N(C)C)cc2)cc1
active: [3] 30.7 µM | [4] 37.4 µM | [13] 70.4 µM | [16] 65 µM | [18] 61.9 µM
inactive: all other assays above

COCCOc1cc2cc(C(=O)NC3CCN(C(C)C)CC3)n(CC(=O)Nc3ccc(Cl)cn3)c2cn1
active: [3] 63.2 µM | [4] 83.7 µM | [5] 94.3 µM | [11] 100 µM | [14] 71.6 µM | [15] 6.53 µM | [19] 50.4 µM
inactive: all other assays above

CC(C)=CCCC(C)CCO (centres undefined)
active: [3] 0.0229 µM | [9] 39.1 nM
not listed: [19]
inactive: all other assays above

CCOCCOCCOCCO
inactive: all assays above
